Results: PubChem BioAssay
Calls of active or inactive are those of the source.

Experiments:
[1] = target: Albumin (Bos taurus) (UniProt P02769); test: bovine serum albumin binders on microarray, profiling panel, artefact control for SMM control protein annotation, biochemical, small-molecule microarray, Alexa647 label, 635/667 nm fluorescence (AID 1118); conditions: BSA-A647 binding, fluorescence 635 nm, higher = more signal;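 also: score merges 667 nm emission intensity and signal-to-noise per printed compound spot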
[2] = small-molecule microarray binders of probe aXIP, primary screen, biochemical, NeuroSMM set, 635/667 nm fluorescence (AID 1119); conditions: higher = more signal, called active from +8 up or from −8 down;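 also: probe is the protein aXip251-270 applied at 1 µg/mL to compound-printed slides; binding of probe to printed compounds measured as 667 nm fluorescence plus signal to noise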
[3] = small-molecule binders of probe aNOTCH3, primary screen, biochemical, small-molecule microarray, 635/667 nm fluorescence (AID 1120); conditions: higher = more signal;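 also: probe is a biotin-tagged antibody raised against NOTCH3 rather than NOTCH3 protein; score merges spot fluorescence near 667 nm with spot signal to noise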
[4] = small-molecule binders of probe aNOTCH2, primary screen, biochemical, small-molecule microarray, 635/667 nm fluorescence (AID 1121); conditions: higher = more signal;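 also: score merges feature fluorescence read at 667 nm with its signal to noise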
[5] = target: Carbonic anhydrase 2 (Homo sapiens) (UniProt P00918); test: CAII small-molecule binders, profiling panel, biochemical, small-molecule microarray, Alexa647-labelled CAII (AID 1122); conditions: CAII-A647 binding fluorescence, higher = more signal
[6] = COS7 lysate on small-molecule microarray, probe aHis, 635 nm (AID 1123); conditions: COS7 cell lysate, fluorescence, higher = more signal;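 also: z-score combines 667nm fluorescence intensity with signal-to-noise per printed compound spot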
[7] = compound binding in COS7 lysate, probe aLAP1, primary screen, cell lysate, small-molecule microarray (AID 1124); conditions: probe aLAP1, fluorescence, higher = more signal;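 also: lysate comes from COS7 cells expressing LAP1 and is applied at 0.3 µg/mL; score merges spot fluorescence near 667 nm with signal-to-noise over triplicate slides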
[8] = system: Sam68 (KHDRBS1); test: Sam68 small-molecule binders, primary screen, biochemical, small-molecule microarray, 635 nm fluorescence (AID 1125); conditions: small-molecule microarray binding, higher = more signal;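 also: score merges 667 nm channel intensity with signal to noise over triplicate slides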
[9] = system: Chordin-like protein 2 (CHRDL2); test: CHRDL2 small-molecule binders, primary screen, biochemical, small-molecule microarray, 635 nm fluorescence (AID 1126); conditions: small-molecule microarray binding, fluorescence 635 nm; higher = more signal;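 also: printed compound slides probed with Chrdl2 protein at 4 µg/mL for 1 h at 4 C; score merges 667 nm emission intensity with signal to noise over three replicate slides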
[10] = target: Concanavalin-A (Canavalia ensiformis) (UniProt P02866); test: ConA small-molecule binders, primary screen, artefact control for SMM control protein annotation, biochemical, small-molecule microarray, Alexa647 label, 635 nm (AID 1127); conditions: ConA-A647 binding fluorescence, higher = more signal;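 also: z combines 667 nm emission intensity with signal-to-noise across three replicate slides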
Chain of Concanavalin-A (Canavalia ensiformis) (P02866 whole entry, looked up): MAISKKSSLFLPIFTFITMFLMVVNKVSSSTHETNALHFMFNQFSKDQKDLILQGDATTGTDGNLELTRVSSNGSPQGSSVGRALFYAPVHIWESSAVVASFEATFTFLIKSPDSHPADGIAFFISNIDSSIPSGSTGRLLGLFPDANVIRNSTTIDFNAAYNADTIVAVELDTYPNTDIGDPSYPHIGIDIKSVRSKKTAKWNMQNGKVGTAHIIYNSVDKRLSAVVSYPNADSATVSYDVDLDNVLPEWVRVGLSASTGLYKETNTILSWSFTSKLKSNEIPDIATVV

Chain of Albumin (Bos taurus) (P02769 whole entry, looked up): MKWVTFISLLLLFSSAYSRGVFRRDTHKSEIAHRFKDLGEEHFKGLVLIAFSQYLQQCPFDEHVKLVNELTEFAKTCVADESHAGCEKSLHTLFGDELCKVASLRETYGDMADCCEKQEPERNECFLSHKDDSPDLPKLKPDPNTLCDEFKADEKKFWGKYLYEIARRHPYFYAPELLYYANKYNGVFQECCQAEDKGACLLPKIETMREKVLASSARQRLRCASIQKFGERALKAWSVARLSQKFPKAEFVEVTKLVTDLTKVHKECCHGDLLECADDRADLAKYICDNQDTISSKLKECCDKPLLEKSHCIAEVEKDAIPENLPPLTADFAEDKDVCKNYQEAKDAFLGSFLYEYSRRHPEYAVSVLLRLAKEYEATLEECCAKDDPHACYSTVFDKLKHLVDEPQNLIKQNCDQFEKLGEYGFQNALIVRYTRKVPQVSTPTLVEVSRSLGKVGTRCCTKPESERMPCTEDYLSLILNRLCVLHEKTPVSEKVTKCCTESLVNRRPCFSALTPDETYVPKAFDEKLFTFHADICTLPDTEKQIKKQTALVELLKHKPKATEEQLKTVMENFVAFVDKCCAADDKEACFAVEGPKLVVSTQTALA

SMILES	composite z-score [1]	composite Z-score [2]	composite z-score [3]	composite z-score [4]	composite z-score [5]	composite z-score [6]	composite z-score [7]	composite z-score [8]	composite z-score [9]	composite z-score [10]
CN1C2C=C(CCCO)C(C3C(=O)N(C(N)=O)C(=O)C32)C1c1ccc(CN2CCCC2)cc1 (stereo not given)	-1.07	-0.275 (inactive)	-0.326	-0.152	-0.452	-0.0732	-0.579	-1.18	-0.686	-0.34
COC(=O)[C@@]1(Cc2ccccc2)[C@H]2c3cc(C(=O)N4CCCC4)n(CC4CC4)c3C[C@H]2CN1C(=O)c1ccccc1	0.946	1.02 (inactive)	1.13	0.389	0.641	2.89	0.114	1.3	-0.311	0.818
C=CCNC(=O)[C@@H]1[C@H]2C(=O)O[C@H](c3ccccc3)[C@H](c3ccccc3)N2[C@H](c2ccc(OCCO)cc2)[C@@]12C(=O)Nc1ccc(C#Cc3ccc(OC)cc3)cc12	0.77	0.883 (inactive)	0.102	-0.0464	0.331	1.14	0.606	1.3	0.605	1.13
CCOC(=O)C[C@H]1[C@H](OC(=O)Cc2ccc3c(c2)OCO3)[C@@H](NC(=O)c2ccc(-c3ccccc3)cc2)c2cc(OCCCO)ccc2N1C(=O)Cc1ccc(OC)cc1	0.641	0.0844 (inactive)	0.121	0.0126	0.0713	0.365	0.597	0.843	0.236	0.152
CC(CO)N1C(=O)[C@@H]2C3C(=O)OCCC/C=C\[C@H]3OC23C=CCN(c2ccc4ccccc4c2)C(=O)[C@@H]13 (stereo not given in full)	0.611	-0.0775 (inactive)	-0.219	-0.115	0.0684	-0.519	-0.377	-0.704	-0.535	-0.172
C[N+](C)(C)CCCC[C@@H]1NC(=O)[C@@H]2C[C@H](C(=O)NCCCCCN)[C@H](c3cccc(OCCO)c3)N2C1=O	0.924	0.0926 (inactive)	-0.0744	0.0292	0.832	2.08	-0.207	1.32	-0.633	0.929
O=C1O[C@H](c2ccccc2)[C@H](c2ccccc2)N2[C@H]1[C@@H](C(=O)Nc1nc3ccccc3s1)[C@]1(C(=O)Nc3ccc(C#CC4(O)CCCCCC4)cc31)[C@H]2c1ccc(OCCO)cc1	0.8	0.905 (inactive)	-0.0562	0.146	0.219	1.46	1.7	1.3	0.508	1.11
CC(C)C[C@@H]1NC(=O)[C@H]2C[C@@H](C(=O)NCCCCCCN)[C@@H](c3ccc(O)cc3)N2C1=O	0.0662	0.0781 (inactive)	-0.0023	0.171	0.728	2.16	0.627	0.633	1.22	1.18
COCCOC(=O)N1C(=O)[C@@]2(c3cc(C#Cc4ccc(OC)cc4)ccc31)[C@H](C(N)=O)[C@H]1C(=O)O[C@H](c3ccccc3)[C@H](c3ccccc3)N1[C@@H]2c1ccccc1OCCO	0.73	0.611 (inactive)	0.293	0.151	0.653	2.54	1.11	1.3	0.565	1.17
[N-]=[N+]=NCc1ccccc1[C@@H]1OC(c2ccc(OCCCO)cc2)=N[C@]1(CCS(=O)(=O)c1ccccc1)C(=O)NCc1ccccc1	0.732	0.0035 (inactive)	0.946	0.257	0.694	1.89	1.77	1.3	0.518	1.11
COCCOC(=O)N1C(=O)[C@@]2(c3cc(C#CCCO)ccc31)[C@H](C(=O)N1CCc3cc(OC)c(OC)cc3C1)[C@H]1C(=O)O[C@H](c3ccccc3)[C@H](c3ccccc3)N1[C@@H]2c1ccc(O)cc1	-0.335	0.566 (inactive)	0.0893	-0.0846	0.471	2.33	0.255	1.29	0.425	1.04
Cc1ccc(S[C@]2(C(=O)NCC(C)C)CC(=O)N(Cc3cc(C(F)(F)F)cc(C(F)(F)F)c3)[C@@H]2c2ccc(CO)cc2I)cc1	0.0274	0.786 (inactive)	-0.188	-0.0415	0.89	0.234	0.77	-0.47	-1.76	-1.39
Cc1ccc(S[C@]2(C(=O)NCC(F)(F)F)CC(=O)N(C(C)C)[C@@H]2c2ccc(CO)cc2I)cc1	-0.667	0.314 (inactive)	-0.276	-0.0557	0.742	0.506	0.106	-0.749	-0.445	-0.967
C[C@@]1([C@@H](NC(=O)c2ccccc2)c2ccc(-c3ccccc3)cc2)C[C@H]1C1CCCCC1	0.373	0.309 (inactive)	0.106	0.378	-0.137	0.121	-0.0002	-1.66	-1.51	-0.867
CC(C)(C)OC(=O)CC[C@@]12N=C(c3ccc(OCCCO)cc3)O[C@@H]1c1ccccc1N(CCS(=O)(=O)c1ccccc1)C2=O	-0.458	0.733 (inactive)	0.106	-0.179	0.73	1.59	0.184	0.461	0.623	1.14
